# Measurements taken from publication PMC4336329 (PLoS ONE, 2015).
# About 14,000 (4.5%) of roughly 310,000 compounds showed an effect of 50% or more. Effects have a minus sign here. What follows is part of a selection rich in strong results, with near analogues and random picks from the rest.
# Molecular target: human ether-à-go-go-related gene (hERG) potassium channel (human, UniProt Q12809)
# Assay: primary screen, population patch clamp on CHO cells stably expressing hERG; higher = less effect of the substance
# 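Also: peak tail current of the secondary pulse compared with the same well before compound.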
# Sequence of human ether-à-go-go-related gene (hERG) potassium channel (Q12809 whole entry, looked up): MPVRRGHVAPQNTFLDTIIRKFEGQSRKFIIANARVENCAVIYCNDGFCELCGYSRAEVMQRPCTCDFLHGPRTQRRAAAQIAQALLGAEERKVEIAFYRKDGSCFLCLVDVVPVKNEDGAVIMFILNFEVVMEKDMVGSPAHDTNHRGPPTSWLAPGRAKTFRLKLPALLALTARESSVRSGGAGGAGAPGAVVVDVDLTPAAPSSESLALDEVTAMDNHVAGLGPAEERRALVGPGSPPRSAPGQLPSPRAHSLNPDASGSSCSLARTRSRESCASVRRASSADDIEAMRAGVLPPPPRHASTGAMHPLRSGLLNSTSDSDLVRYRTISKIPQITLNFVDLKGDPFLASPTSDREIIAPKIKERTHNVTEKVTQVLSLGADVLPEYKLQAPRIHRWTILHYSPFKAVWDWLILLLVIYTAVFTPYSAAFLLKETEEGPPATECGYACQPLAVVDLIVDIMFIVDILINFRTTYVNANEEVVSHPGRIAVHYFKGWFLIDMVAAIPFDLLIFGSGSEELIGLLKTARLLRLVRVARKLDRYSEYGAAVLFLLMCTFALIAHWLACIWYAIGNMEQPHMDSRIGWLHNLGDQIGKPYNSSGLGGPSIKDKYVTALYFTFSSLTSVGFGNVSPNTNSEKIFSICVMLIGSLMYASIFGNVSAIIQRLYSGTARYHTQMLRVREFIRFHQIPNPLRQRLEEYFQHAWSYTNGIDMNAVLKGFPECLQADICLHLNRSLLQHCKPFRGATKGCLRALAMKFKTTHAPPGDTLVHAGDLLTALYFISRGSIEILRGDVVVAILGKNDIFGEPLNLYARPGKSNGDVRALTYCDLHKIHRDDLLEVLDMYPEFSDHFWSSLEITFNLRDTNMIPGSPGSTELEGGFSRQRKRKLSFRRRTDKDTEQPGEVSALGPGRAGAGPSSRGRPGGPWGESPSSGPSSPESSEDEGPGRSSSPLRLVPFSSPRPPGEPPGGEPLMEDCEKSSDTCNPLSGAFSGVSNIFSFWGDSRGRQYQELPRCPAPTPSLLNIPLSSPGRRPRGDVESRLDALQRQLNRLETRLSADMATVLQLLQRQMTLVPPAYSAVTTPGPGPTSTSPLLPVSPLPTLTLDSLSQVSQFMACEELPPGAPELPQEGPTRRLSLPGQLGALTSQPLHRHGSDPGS
row,Structure (SMILES),"hERG current change (%, negative = inhibition) at 10uM [%]"
1,CC(=O)Nc1ccccc1OC(=O)N(C)C,2.41
2,COc1ccc(Br)cc1/C=N/Nc1ccccn1,14.8
3,O=C(NCCN1CCOCC1)c1cc(Sc2cccc(Cl)c2)nc2ccccc12,-77.2
4,O=C(CNC(=O)c1ccco1)OCc1cccc(Cl)c1,-7.25
5,C=CCOc1ccc(CN(C)C(=O)C2CCCO2)cc1 (stereo not shown),2.34
6,CCCCCCn1c(CN2CCCC(C)C2)nc2c1c(=O)n(C)c(=O)n2C (stereo not shown),-58.1
7,CCC(C)Nc1nc2c(c(=O)n(C)c(=O)n2C)n1Cc1ccc(Cl)cc1 (stereo not shown),-7.45
8,C[N+]1=C(/C=C/Nc2ccccc2)C(C)(C)c2ccccc21.[O-][Cl+3]([O-])([O-])[O-],-81.8
9,COc1cccc(CC2(CO)CCCN(Cc3ccc(CN4CCCCC4)s3)C2)c1 (stereo not shown),-22.1
10,CC(C)Cc1ccc(C(C)C(=O)Nc2nccs2)cc1 (stereo not shown),-1.33
11,Nn1c(Cc2cccc3ccccc23)nnc1SCC(=O)N1CC(=O)Nc2ccccc21,7.01
12,O=C1C(Cc2cccc([N+](=O)[O-])c2)S/C(=N/N=C/c2ccco2)N1c1ccccc1 (stereo not shown),2.64
13,COC(=O)C1=C(C(=O)OC)[C@@H]2N(C)c3ccc(OC)cc3[C@@]23C[C@@H](C(=O)OC)N(C(=O)NC2CCCCC2)C3=N1,-26
14,CC1(C)CC2CC(C)(CN2CC(O)COc2ccccc2)C1.O=C(O)C(=O)O (stereo not shown),-41.5
15,O=C(O)CCN1c2ccccc2Sc2ccccc21,16.5
16,CCOc1cc2c(Cl)ncnc2c(OCC)c1OCC,23.3
17,COc1ccc(CN(C2CCCC2)S(=O)(=O)c2ccc(-n3cnnn3)cc2)cc1OC,-64
18,COc1ccc(NC(=S)N(Cc2ccc(Cl)cc2)Cc2ccc(C(=O)O)cc2)cc1Cl,-3.51
19,Cc1c(NC(=O)CN(c2ccc(F)cc2)S(=O)(=O)c2ccccc2)c(=O)n(-c2ccccc2)n1C,-0.664
20,CCN1CCN(CC(O)COC(C)C)CC1.Cl (stereo not shown),2.08
21,COC(=O)C1=COC(C)C2CN3CCc4c([nH]c5ccccc45)C3CC12 (stereo not shown),-34.3
22,Clc1ccc(Cl)c(OCCN2CCCC2)c1,-38.8
23,CN(C)CCCNCCCCNC(=O)/C=N/O,0.266

row,Structure (SMILES),"hERG current change (%, negative = inhibition) at 10uM [%]"
1,OCC1(Cc2cccc(C(F)(F)F)c2)CCN(Cc2cc(F)cc(F)c2)CC1,-43.4
2,O=c1nc2ccccc2c2n1CC(CN1CCN(C(c3ccccc3)c3ccccc3)CC1)N2 (stereo not shown),-81.4
3,O=C(C1CCN(S(=O)(=O)c2ccc(F)cc2)CC1)N1CCOCC1,15.3
4,C=CCOc1ccc(/C=C/C(=O)OCC(=O)NCCc2ccccc2)cc1,8.61
5,COc1ccc(NC(=O)c2noc(C(C)C)c2[N+](=O)[O-])cc1,6.44
6,CS(=O)(=O)c1ccc(Cl)c(NC(=O)c2cccc(N3C(=O)CCC3=O)c2)c1,0.801
7,O=C(CN1CCN(S(=O)(=O)c2ccc(Cl)cc2)CC1)NC1CCCC1,-50.2
8,Cc1c(-n2c(SCC(C)C)nc3ccccc3c2=O)c(=O)n(-c2ccccc2)n1C,0.437
9,CCCC(=O)N(Cc1cc(=O)[nH]c2ccccc12)c1ccc(C)cc1,-3.22
10,CCC(=O)c1ccc(N2CCN(C(=O)Cc3ccccc3)CC2)c(F)c1,-36.5
11,C/C(CC(=O)NC1CCCCC1)=N\NC(=O)COc1ccc(C)cc1Br,-22.8
12,CN(Cc1ccccc1)C(=O)CCC1CCN(C(=O)CCC(F)(F)F)CC1,-4.45
13,CCC(=O)Nc1ccc(C(=O)Nc2cccnc2)cc1,-0.52
14,COc1ccc(C2CC(c3ccccc3)Nc3nc(NS(C)(=O)=O)nn32)cc1 (stereo not shown),7.1
15,COc1ccc([N+](=O)[O-])cc1NC(=O)CCCOc1ccccc1,21.6
16,Cc1cc(C(=O)N(Cc2nnc(-c3ccc(Cl)cc3)o2)C(C)C)c2ccccc2n1,-58.5
17,CCOc1ccc(N(CC(=O)Nc2nccs2)S(=O)(=O)c2c(C)noc2C)cc1,-5.98
18,COc1ccc2cc(C(C)=O)c(=O)oc2c1,-11.4
19,CCCCc1cc(=O)oc2c(CN3CCCC3)c(O)c(Cl)cc12,-20.9
20,COc1cc(/C=C/C(=O)O)cc(OC)c1O,2.08
21,COc1ccccc1NC(=O)c1cc(Cl)ccc1NC(=O)c1ccco1,-1.81
22,O=C(Cn1c(=O)c2sccc2n(Cc2ccc([N+](=O)[O-])cc2)c1=O)NCCc1ccccc1,-49
23,CCNc1ccc(C(=O)O)cc1N,9.77

row,Structure (SMILES),"hERG current change (%, negative = inhibition) at 10uM [%]"
1,COc1cc2c(cc1OC)CN(C(=O)CNC(=O)c1ccc(OC(F)F)cc1)CC2,-52.5
2,C[N+]1(CCCCSc2ccc(O)cc2)CCCCC1.[I-],-51.7
3,CCCCCn1c(=NC(=O)c2cccnc2)c(C#N)cc2c(=O)n3cccc(C)c3nc21,-54.8
4,Cc1c(C)c2ccc(OCC(=O)N3CCN(c4ccccc4)CC3)cc2oc1=O,-36.1
5,Cc1ccsc1-c1nc(CN(C)C(C2CC2)C2CC2)c(C)o1,-76
6,CSc1ccc(CN(C)CC(=O)Nc2ccccc2Br)cc1,17.3
7,O=C1CC(N2CCN(C3CC(=O)N(CCc4ccccc4)C3=O)CC2)C(=O)N1CCc1ccccc1 (stereo not shown),-6.78
8,CCOC(=O)c1ccc(NC(=O)N2CCN(c3ccccc3OC)CC2)cc1,11.4
9,COc1ccc(CN2CCN(Cc3cn(C)nc3-c3ccccc3)CC2CCO)c(C)c1C (stereo not shown),-72.4
10,Cc1nc2sc(-c3ccccc3)nn2c(=O)c1Br,-1.74
11,Cc1ccc(-c2csc(NC(CO)c3nc4ccccc4n3CCOCCO)n2)cc1 (stereo not shown),-47.3
12,O=S(=O)(c1cccc(-c2nnc(SCc3ccc(Cl)cc3)o2)c1)N1CCCCC1,10.7
13,CCCCn1c(=O)[nH]c(=O)c2c1nc(CN(C)Cc1cccc(OC)c1OC)n2CCC.O=C(O)C(=O)O,18.5
14,NC(=S)N/N=C/c1coc2ccc(F)cc2c1=O,10.3
15,CCCCc1cc(C)c(S(=O)(=O)c2ccccc2C)c(=O)[nH]1,3.69
16,O=C(NCCN1CCOCC1)/C(=C\c1ccc(Br)cc1)NC(=O)c1cccs1,-67.4
17,CC(C)(C)NCC(O)CON=C1c2ccccc2-c2ccccc21 (stereo not shown),-28.5
18,COc1ccccc1N1CCN(CC(=O)Nc2ccnn2C2CCCC2)CC1,3.01
19,Cl.OCCN1CCN(CC(O)COc2ccc(Cl)cc2)CC1 (stereo not shown),-20.6
20,COc1ccc(O)c(-c2cn[nH]c2-c2cccs2)c1,7.6
21,CCOC(=O)CCCCCNC(=O)c1c(O)[nH]c(=O)[nH]c1=O,17.7
22,O=C(Nc1ccc(OC(F)F)cc1)Nc1cccc(C(F)(F)F)c1,6.56
23,CCCn1c(=O)c(C(=O)NNC(=O)c2cccc([N+](=O)[O-])c2)c(O)c2ccccc21,-21.7

row,Structure (SMILES),"hERG current change (%, negative = inhibition) at 10uM [%]"
1,Cc1cccc(NC(=O)c2ccc(S(=O)(=O)N3CCOCC3)cc2)n1,19.5
2,COc1ccc(C(=O)NCC(=O)OCC(=O)c2ccc3c(c2)NC(=O)CO3)cc1OC,-22
3,Cc1cccc(CN2CCC(C(=O)Nc3ccc(Oc4cccnc4)cc3)CC2)c1,-14
4,CCCCC1=NN(C(=O)c2ccncc2)C(O)(C(F)(F)F)C1 (stereo not shown),23.1
5,O=C(CSc1nc2ccc(Cl)cc2[nH]1)N1CCN(C(=O)c2ccco2)CC1,-56.1
6,CSc1nc(Cc2ccccc2)nc2ccccc12,22.9
7,Cc1cc(NC(=O)COc2c(C)cccc2C)no1,22.3
8,CN(C)CCCNc1ccc(-c2nn(C)c(=O)c3ccccc23)cc1[N+](=O)[O-],-16
9,CCCn1c(NCc2ccc3c(c2)OCO3)nc2ccccc21,12.6
10,CC(=O)C(=Nc1cccc(Cl)c1)NNc1ccccc1C,8.82
11,CCOC(=O)c1[nH]c2ccc(F)cc2c1N=C(C)N(CC)CC,-55.4
12,O=C(NCc1ccco1)c1cc(-c2ccncc2)nc2ccccc12,-18.5
13,CN1C(=O)C(C2c3ccccc3C(=O)N2Cc2ccccc2)C(=O)N(C)C1=O (stereo not shown),3.38
14,CC(C)(C)C(=O)Nc1ccc(N=Nc2ccccc2)cc1,-0.305
15,CC(C)C(=O)Nc1ccc(Sc2ccc(F)cc2)cc1,-3.48
16,O=C(NCCCn1ccnc1)/C(=C/c1ccco1)NC(=O)c1cccs1,-53.2
17,CN1CC(=O)N=C1N.Cl,-50.1
18,O=C(NCCCN1CCOCC1)/C(=C/c1ccc(F)cc1)NC(=O)c1ccccc1,-73.5
19,Cn1c(CN2CCCC2)nc2cc(NC(=O)c3ccc(Cl)cc3)ccc21,-82
20,COc1cccc(C2CC(c3cccs3)=NN2S(C)(=O)=O)c1OC (stereo not shown),7.29
21,COc1ccccc1N1CCN(C2CC(=O)N(c3ccccc3)C2=O)CC1 (stereo not shown),24.1
22,O=C(CCC(=O)N1CCOc2ccc(Cl)cc21)NCCCN1CCOCC1,6.57
